According to PubChem BioAssay:
Values without a mark were called inactive. How the calls were made is not given here.

These molecules were tested against Pantothenate synthetase (Mycobacterium tuberculosis (strain ATCC 25618 / H37Rv)) (UniProt P9WIL5) (assay: Recombinant Mtb pantothenate synthetase (PanC) inhibitors, coupled enzyme, confirmatory (AID 375;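 further: 0% = full reaction with vehicle and 100% = no enzyme background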)). Settings: coupled enzyme assay; at 10 µM, active compounds read high.
Chain of Pantothenate synthetase (Mycobacterium tuberculosis (strain ATCC 25618 / H37Rv)) (P9WIL5 whole entry, looked up): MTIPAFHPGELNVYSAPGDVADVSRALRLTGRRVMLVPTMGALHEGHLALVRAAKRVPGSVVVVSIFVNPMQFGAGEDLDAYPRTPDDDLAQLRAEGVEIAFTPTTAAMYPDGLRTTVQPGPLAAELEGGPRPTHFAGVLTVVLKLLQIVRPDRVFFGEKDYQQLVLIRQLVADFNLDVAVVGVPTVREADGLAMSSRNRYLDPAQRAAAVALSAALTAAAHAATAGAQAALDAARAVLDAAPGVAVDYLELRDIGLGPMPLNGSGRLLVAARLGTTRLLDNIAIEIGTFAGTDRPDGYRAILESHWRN

Structure (SMILES)	inhibition [%]
O=C(Cn1ccc2ccccc2c1=O)NCCC(=O)N1CCN(C2CCCCC2)CC1	5
COc1nc(OC)nc(N2CCC(C(=O)NC3CCCCCC3)CC2)n1	11
O=C(Nc1cc(C(=O)N2CCCC2)ccc1N1CCCC1)c1ccccc1F	2
O=C(Nc1ccc2c(c1)OCO2)c1cc2ncc(Br)cn2n1	3
O=C(NCCCNC1CCCCC1)c1ccc(/C=N/O)nc1	0
O=C(NCc1ccc(F)cc1)c1cc2ccccn2n1	1
Cc1ccccc1NC(=O)N1C2CCCC1CC(NC(=O)C1CC1)C2 (stereo not given)	14
Cc1c(NC(=O)c2ccc(COc3ccc4ccccc4c3)o2)c(=O)n(-c2ccccc2)n1C	0
COc1ccc(CCNC(=O)CSCc2n[nH]c(=O)[nH]2)cc1OC	0
O=C(Nc1nc(-c2ccccn2)cs1)C1CC1	0
CCOC(=O)N1CCN(c2cc(=O)n(-c3ccc(OCC)cc3)c(=O)[nH]2)CC1	5
CCOCCCNC(=O)c1ccc2c(c1)ncn2C1CCCC1	5
COc1ccc2c(=O)c3c(=O)n(Cc4ccco4)c(C(C)C)nc3oc2c1	0
CCn1c(SCC(=O)c2ccc3c(c2)OCCO3)nnc1-c1ccco1	11
Cc1cccc(-n2nnnc2SCc2csc(-c3ccccc3)n2)c1	0
CCOC(=O)CSc1nnc2n1C(C)(C)Cc1ccccc1-2	3
CC(CN1CCCCC1)OC(=O)c1ccc2c(c1)OCO2 (stereo not given)	0
COCCNC(=O)c1cc(-c2cccs2)on1	0
Cn1nnnc1SCC(=O)N1CCN(c2cccc(Cl)c2)CC1	2
O=C1CCCC(O)=C1C=Nc1ccc2c(c1)oc1ccccc12	3

Structure (SMILES)	inhibition [%]
O=C(C1CCN(S(=O)(=O)Cc2ccccc2)CC1)N1CCN(c2ncccn2)CC1	0
Cc1ccc(OCC2Cn3c(nc4c3c(=O)n(C)c(=O)n4C)O2)cc1 (stereo not given)	0
O=S(=O)(Nc1ccccn1)c1ccc(Oc2ccccc2)cc1	1
COc1ccc(S(=O)(=O)Nc2ccc(F)c(Cl)c2)cc1OC	0
CC1CCc2nn(CC(=O)NCCN3CCOCC3)cc2C1 (stereo not given)	0
CCCOc1cccc(C(=O)Nc2cc(NC(=O)c3ccco3)ccc2OC)c1	0
CCC(=O)N1CCc2cc(S(=O)(=O)CCC(=O)Nc3c(C)n(C)n(-c4ccccc4)c3=O)ccc21	7
CCOC(=O)N1CCN(CC(O)COc2ccccc2C(C)CC)CC1 (stereo not given)	7
CCOC(=O)CSc1nnc(-c2ccc(NS(=O)(=O)c3ccc(C)cc3)cc2)o1	0
CCn1c(=O)n(CC(=O)NCc2ccccc2OC)c(=O)c2ccccc21	12
CCOc1ccc(CN2C(=O)c3ccccc3C2C(=O)NCc2cccnc2)cc1 (stereo not given)	0
Cc1nnc(N(C)C(=O)Cc2ccc3c(c2)OCO3)s1	0
CCOC(=O)c1oc2cccc(OC(C)=O)c2c1C	4
CCCNC(=O)NS(=O)(=O)c1ccc(Cl)cc1	5
S=c1[nH]nc(COc2ccccc2)n1C1CCCCC1	0
COc1ccc(C(=O)COC(=O)CCn2nnc(-c3cccs3)n2)cc1	0
CCOC(=O)C1(C)NC(c2ccc(OC)c(OC)c2)C2C(=O)N(CC)C(=O)C21 (stereo not given)	9
c1ccc(CN2CCN(c3ncnc4c3[nH]c3ccccc34)CC2)cc1	5
O=C1NC(=O)C(CC(=O)N(c2ccccc2)C2(C(=O)NC3CCCC3)CCCCC2)N1 (stereo not given)	2
Cn1c(=O)[nH]c(=O)c2c1nc(CN1CCN(c3cccc(Cl)c3)CC1)n2CCc1ccccc1	4
